Test [1] is described as follows: antimalarial activity against Dd2 strain (AID 2302;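 active = growth inhibition above 50% at the single 2 µM test dose, taken to imply half-maximal potency below 2 µM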;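 also: 0% = DMSO untreated growth and 100% = chloroquine plus artemisinin killed control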). Particulars: P. falciparum Dd2 in RBCs, LDH growth readout, 72 h; at 2 µM; stronger effect = higher value.
A short description of test [2]: HepG2 cytotoxicity, primary screen, cytotoxicity control for P. falciparum antimalarial project, cell-based, ATP luminescence (AID 2303;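 active = inhibition above 50%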;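 also: 0% = DMSO wells and 100% = digitonin-killed cells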). Particulars: HepG2 viability, 24-48 h, at 10 µM, stronger effect = higher value.
Test [3] concerns the target L-lactate dehydrogenase (Plasmodium falciparum (isolate CDC / Honduras)) (UniProt Q27743). Briefly: PfLDH activity inhibition – cell lysate, 3D7 strain, counter-screen for P. falciparum growth inhibition project (AID 2304).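 Also: 0% = vehicle and 100% = reference inhibitor.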 To be noted: P. falciparum 3D7 crude extract, LDH APAD/NBT absorbance; at 2 µM; stronger effect = higher value. Background: Counterscreens check selectivity or assay interference.

Test [4] can be described thus: inhibition of 3D7 malaria parasite growth – strain 3D7 (AID 2306).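 Also: 0% = DMSO wells and 100% = chloroquine plus artemisinin control wells.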 Particulars: P. falciparum 3D7 erythrocytic growth, LDH absorbance, 72 h; at 2 µM; stronger effect = higher value.
For test [5], the target named is Calcium-dependent protein kinase 1 (Plasmodium falciparum (isolate 3D7)) (UniProt P62344). Description: PfCDPK1 kinase inhibitors, biochemical, TCAMS library (AID 1159585; cut-off not given, nearly all actives have IC50 up to about 0.98 µM;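 also: inhibitors leave more ATP so luminescence rises with inhibition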). Particulars: recombinant PfCDPK1, Kinase-Glo ATP depletion luminescence. In general terms: Kinase-Glo measures the ATP left after a reaction by luminescence.
The target in test [6] is Plasmodium falciparum protein kinase 6 (PK6, PF3D7_1337100) (UniProt Q8IDW1). Briefly: PfPK6 kinase inhibitors, biochemical, TCAMS library (AID 1159586). To be noted: recombinant PfPK6, Kinase-Glo ATP depletion luminescence.
In test [7] the target is Protein kinase 7 (PK7), Plasmodium falciparum 3D7 (PF3D7_0213400) (UniProt Q7YTF7). Briefly: inhibition of Plasmodium PK7 catalytic activity – biochemical, TCAMS antimalarial set, Kinase-Glo luminescence (AID 1159587). To be noted: recombinant PfPK7, Kinase-Glo ATP depletion luminescence.
Test [8] addresses Calcium-dependent protein kinase 4 (Plasmodium falciparum (isolate 3D7)) (UniProt Q8IBS5). Description: PfCDPK4 kinase inhibitors, biochemical, TCAMS library (AID 1159588; cut-off not given, nearly all actives have IC50 up to about 0.91 µM). To be noted: recombinant PfCDPK4, Kinase-Glo ATP depletion luminescence.

SMILES strings stand for the structures. Unmarked numbers belong to inactive results. For part of these data: Entries with a potency or affinity are not part of this list. Calls of active or inactive are those of the source. Unless noted, no rule for the calls is given here.

Chain of Protein kinase 7 (PK7), Plasmodium falciparum 3D7 (PF3D7_0213400) (Q7YTF7 1-343): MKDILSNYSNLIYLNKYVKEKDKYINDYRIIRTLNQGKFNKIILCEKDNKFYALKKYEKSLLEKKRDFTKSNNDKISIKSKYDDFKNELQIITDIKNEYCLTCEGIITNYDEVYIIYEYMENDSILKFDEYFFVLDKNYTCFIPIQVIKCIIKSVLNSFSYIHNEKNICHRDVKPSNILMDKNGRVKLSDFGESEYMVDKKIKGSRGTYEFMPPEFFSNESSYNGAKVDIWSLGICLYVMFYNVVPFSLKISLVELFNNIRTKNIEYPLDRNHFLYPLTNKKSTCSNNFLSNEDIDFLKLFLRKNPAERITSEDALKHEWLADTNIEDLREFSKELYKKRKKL
Chain of Plasmodium falciparum protein kinase 6 (PK6, PF3D7_1337100) (Q8IDW1 1-305): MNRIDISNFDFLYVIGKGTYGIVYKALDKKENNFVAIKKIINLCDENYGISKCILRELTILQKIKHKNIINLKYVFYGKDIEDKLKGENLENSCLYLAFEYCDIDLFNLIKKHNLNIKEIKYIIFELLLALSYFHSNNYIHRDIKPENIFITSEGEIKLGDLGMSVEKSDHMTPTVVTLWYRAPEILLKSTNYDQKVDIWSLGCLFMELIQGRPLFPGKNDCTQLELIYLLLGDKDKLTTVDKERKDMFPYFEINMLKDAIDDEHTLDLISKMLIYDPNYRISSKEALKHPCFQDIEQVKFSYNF
Chain of Calcium-dependent protein kinase 4 (Plasmodium falciparum (isolate 3D7)) (Q8IBS5 whole entry, looked up): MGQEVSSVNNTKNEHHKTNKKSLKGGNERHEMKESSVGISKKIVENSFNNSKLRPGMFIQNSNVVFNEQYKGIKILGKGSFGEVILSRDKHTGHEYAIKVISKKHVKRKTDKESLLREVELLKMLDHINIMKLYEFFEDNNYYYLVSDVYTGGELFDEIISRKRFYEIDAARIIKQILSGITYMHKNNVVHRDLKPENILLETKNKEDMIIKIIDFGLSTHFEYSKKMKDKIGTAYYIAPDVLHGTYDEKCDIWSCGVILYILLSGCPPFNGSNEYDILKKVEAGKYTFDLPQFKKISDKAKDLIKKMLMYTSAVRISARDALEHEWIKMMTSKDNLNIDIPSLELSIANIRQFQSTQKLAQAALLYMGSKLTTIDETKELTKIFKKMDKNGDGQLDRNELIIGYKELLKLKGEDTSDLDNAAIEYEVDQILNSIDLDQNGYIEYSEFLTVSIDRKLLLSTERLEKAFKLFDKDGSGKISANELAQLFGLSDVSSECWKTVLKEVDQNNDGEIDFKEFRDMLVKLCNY
Chain of L-lactate dehydrogenase (Plasmodium falciparum (isolate CDC / Honduras)) (Q27743 whole entry, looked up): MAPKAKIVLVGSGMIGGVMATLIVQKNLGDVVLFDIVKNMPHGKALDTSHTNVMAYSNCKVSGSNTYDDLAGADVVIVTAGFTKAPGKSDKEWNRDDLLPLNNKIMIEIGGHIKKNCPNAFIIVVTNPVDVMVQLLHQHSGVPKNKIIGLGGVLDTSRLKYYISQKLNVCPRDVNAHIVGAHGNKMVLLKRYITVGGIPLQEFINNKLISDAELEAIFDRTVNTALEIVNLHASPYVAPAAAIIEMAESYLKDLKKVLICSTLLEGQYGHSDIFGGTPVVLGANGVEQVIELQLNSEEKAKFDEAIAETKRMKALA
Chain of Calcium-dependent protein kinase 1 (Plasmodium falciparum (isolate 3D7)) (P62344 whole entry, looked up): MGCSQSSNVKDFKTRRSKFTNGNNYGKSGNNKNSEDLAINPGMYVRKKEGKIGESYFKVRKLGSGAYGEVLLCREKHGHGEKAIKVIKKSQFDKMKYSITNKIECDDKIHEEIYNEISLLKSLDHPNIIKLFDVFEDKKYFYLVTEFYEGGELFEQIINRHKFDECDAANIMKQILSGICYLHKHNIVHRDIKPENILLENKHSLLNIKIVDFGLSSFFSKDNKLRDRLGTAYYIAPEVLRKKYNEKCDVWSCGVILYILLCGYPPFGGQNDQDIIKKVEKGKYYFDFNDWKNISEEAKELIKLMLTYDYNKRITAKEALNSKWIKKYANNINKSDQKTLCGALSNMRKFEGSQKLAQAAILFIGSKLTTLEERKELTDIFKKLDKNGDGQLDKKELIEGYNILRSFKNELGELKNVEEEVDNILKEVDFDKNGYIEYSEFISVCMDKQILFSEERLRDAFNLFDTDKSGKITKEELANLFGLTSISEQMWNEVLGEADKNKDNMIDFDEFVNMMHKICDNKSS

On to `CCCn1cnc2cc(C(=O)Nc3ccc(-c4cccc(CN(C)C)c4)cc3)ccc2c1=O`, for which the growth inhibition in test [1] was 6%; in test [4], 95% (active). In addition, the inhibition was 26% in test [2] and -6% in test [3]. Besides, the result in test [5], in test [6], in test [7] and in test [8] was inactive.

Consider `COc1ccc(CNCC2CCC(CNCCc3ccccc3)CC2)cc1Cl` (centres undefined), for which the growth inhibition in test [1] was 29%; in test [4], 100% (active). Also, the inhibition in test [2] was 23%; in test [3], -2%. Also, the result in test [5], in test [6], in test [7] and in test [8] was inactive.

Turning to `CCCN(CCCCCCNCCc1ccc(Cl)cc1)CCc1ccc(O)c(O)c1`, the growth inhibition in test [1] was 11%; in test [4], 91% (active). Further, the values for the inhibition in test [2] and in test [3] were 26% and -3%, respectively. In addition, the result in test [5], in test [6], in test [7] and in test [8] was inactive.

In general, inhibition refers to the relative decrease from the control value, in per cent.

(Values after PubChem BioAssay.)
